From PubChem BioAssay
Calls of active or inactive are those of the source.

Tests used:
[1] = tested on: PRMT1 (protein arginine N-methyltransferase 1); test: small molecules binding arginine methyltransferase PRMT1 – biochemical, small-molecule microarray, 635 nm fluorescence, primary screen (AID 1088); conditions: higher = more signal;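 also: binding of Prmt1 protein to compounds spotted on small-molecule microarray slides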
[2] = growth effects on S. cerevisiae YJM789 – YJM789 clinical isolate, OD600, 24 h, basal, primary screen (AID 1089); conditions: higher = more signal, called active from +8 up or from −8 down;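 also: growth of clinical yeast isolate S. cerevisiae YJM 789 seeded 1000 cells per well; test concentration not given here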
[3] = S. pombe growth modifiers, basal conditions – strain 972, OD600, 24 h, no modulator, primary screen (AID 1090);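 also: basal condition with compound alone and no growth modifier present; test concentration not given here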; conditions: S. pombe 972 growth, higher = more signal, called active from +8 up or from −8 down
[4] = budding yeast growth modifiers under rapamycin – strain BY4716, OD600, 96 h, primary screen (AID 1091); also: test concentration not given here; conditions: S. cerevisiae BY4716 + rapamycin, higher = more signal, called active from +8 up or from −8 down
[5] = target: Torsin-1A-interacting protein 2 (Homo sapiens) (UniProt Q8NFQ8); test: small molecules binding lysate-expressed LULL1 – cell lysate, human LULL1 lysate, 635/667 nm fluorescence, primary screen (AID 1092); conditions: small-molecule microarray, hLULL1 lysate binding, 635 nm fluorescence; higher = more signal;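 also: probe is lysate of COS7 cells overexpressing human LULL1; score merges per-feature 667 nm fluorescence with signal-to-noise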
[6] = optical density change of DRC41 E. coli – strain DRC41, OD650, 24 h, E. coli filamentation project, primary screen (AID 1093);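 also: MC1000 strain lacking acrAB efflux and sulA so SOS filamentation is blocked; test concentration not given here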; conditions: E. coli DRC41 growth, higher = more signal, called active from +8 up or from −8 down
[7] = probe aLefty2 binding to arrayed compounds – biochemical, biotinylated probe, 635/667 nm fluorescence, primary screen (AID 1094); conditions: small-molecule microarray, higher = more signal;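 also: score merges spot fluorescence near 667 nm with spot signal-to-noise ratio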
[8] = tested on: Noggin (protein binding on small-molecule microarray); test: small molecules binding Noggin protein – biochemical, 635/667 nm fluorescence, primary screen (AID 1095); conditions: 635 nm fluorescence, higher = more signal;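 also: score merges 667 nm feature fluorescence with signal to noise over triplicate slides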
[9] = target: Neurogenic locus notch homolog protein 3 (Homo sapiens) (UniProt Q9UM47); test: small molecules binding NOTCH3 protein – biochemical, 635/667 nm fluorescence, primary screen (AID 1096); conditions: small-molecule microarray, 635 nm fluorescence, higher = more signal
[10] = probe aEGFR binding to arrayed compounds – biochemical, biotinylated probe, 635/667 nm fluorescence, primary screen (AID 1097); conditions: small-molecule microarray, higher = more signal;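 also: probe is a biotinylated anti-EGFR antibody binding compounds printed on slides; score combines fluorescence near 667 nm and signal to noise of each spot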
[11] = tested on: Plasmodium falciparum Sir2 (PF13_0152, Sir2A); test: Plasmodium falciparum Sir2A binding compounds – biochemical, small-molecule microarray, 635 nm fluorescence, primary screen (AID 1098); conditions: fluorescence 635 nm, higher = more signal;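 also: score merges spot fluorescence intensity with its signal-to-noise ratio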
[12] = probe aDKK1 binding to arrayed compounds – biochemical, biotinylated probe, 635/667 nm fluorescence, primary screen (AID 1099); conditions: small-molecule microarray, higher = more signal;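 also: score merges 667nm spot fluorescence with signal to noise across triplicate slides; reference of the scale not given here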
[13] = probe aCHRDL2 binding to arrayed compounds – biochemical, biotinylated probe, 635/667 nm fluorescence, primary screen (AID 1100); conditions: small-molecule microarray, higher = more signal
[14] = change in splice reporter luminescence, either direction, cell-based, HEK293, spliceosome inhibition project, primary screen (AID 1101); conditions: HEK293 splicing luciferase reporter, 24 h, higher = more signal, called active from +8 up or from −8 down;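 also: HEK293 cells carrying a splicing-competent luciferase reporter gene; test concentration not given here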
[15] = target: Fibroblast growth factor 10 (Homo sapiens) (UniProt O15520); test: compounds binding fibroblast growth factor 10 – biochemical, small-molecule microarray, 635 nm fluorescence, primary screen (AID 1102); conditions: FGF10 binding, fluorescence 635 nm, higher = more signal
[16] = tested on: glycogen synthase kinase-3 (GSK3A per assay name; protocol says GSK3B); test: compounds binding glycogen synthase kinase-3 – biochemical, small-molecule microarray, 635 nm fluorescence, GSK3A, primary screen (AID 1103); conditions: fluorescence 635 nm, higher = more signal; also: the record names both GSK3A and GSK3B
[17] = target: Epidermal growth factor receptor (Homo sapiens) (UniProt P00533); test: compounds binding epidermal growth factor receptor – biochemical, small-molecule microarray, 635 nm fluorescence, primary screen (AID 1104); conditions: EGFR binding, higher = more signal;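 also: score merges 667 nm emission intensity with spot signal to noise over triplicate slides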
[18] = target: Follistatin-related protein 3 (Homo sapiens) (UniProt O95633); test: compounds binding follistatin-related protein 3 – biochemical, small-molecule microarray, 635 nm fluorescence, primary screen (AID 1105); conditions: FSTL3 binding, higher = more signal;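 also: score merges emission near 667 nm and signal to noise per printed spot across three slides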
[19] = target: Dickkopf-related protein 1 (Homo sapiens) (UniProt O94907); test: small molecules binding DKK1 protein – biochemical, small-molecule microarray, 635 nm fluorescence scan, primary screen (AID 1106); conditions: higher = more signal;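 also: score merges emission near 667 nm with signal to noise over three replicate slides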
[20] = tested on: Inhibin beta A chain (activin A); test: small molecules binding activin A – biochemical, small-molecule microarray, 635 nm fluorescence scan, primary screen (AID 1107); conditions: INHBA, higher = more signal;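 also: mouse activin A protein probed at 4.33 µg/mL on printed slides; score merges bound-protein fluorescence near 667 nm with spot signal-to-noise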

Epidermal growth factor receptor (Homo sapiens), sequence (P00533 whole entry, looked up): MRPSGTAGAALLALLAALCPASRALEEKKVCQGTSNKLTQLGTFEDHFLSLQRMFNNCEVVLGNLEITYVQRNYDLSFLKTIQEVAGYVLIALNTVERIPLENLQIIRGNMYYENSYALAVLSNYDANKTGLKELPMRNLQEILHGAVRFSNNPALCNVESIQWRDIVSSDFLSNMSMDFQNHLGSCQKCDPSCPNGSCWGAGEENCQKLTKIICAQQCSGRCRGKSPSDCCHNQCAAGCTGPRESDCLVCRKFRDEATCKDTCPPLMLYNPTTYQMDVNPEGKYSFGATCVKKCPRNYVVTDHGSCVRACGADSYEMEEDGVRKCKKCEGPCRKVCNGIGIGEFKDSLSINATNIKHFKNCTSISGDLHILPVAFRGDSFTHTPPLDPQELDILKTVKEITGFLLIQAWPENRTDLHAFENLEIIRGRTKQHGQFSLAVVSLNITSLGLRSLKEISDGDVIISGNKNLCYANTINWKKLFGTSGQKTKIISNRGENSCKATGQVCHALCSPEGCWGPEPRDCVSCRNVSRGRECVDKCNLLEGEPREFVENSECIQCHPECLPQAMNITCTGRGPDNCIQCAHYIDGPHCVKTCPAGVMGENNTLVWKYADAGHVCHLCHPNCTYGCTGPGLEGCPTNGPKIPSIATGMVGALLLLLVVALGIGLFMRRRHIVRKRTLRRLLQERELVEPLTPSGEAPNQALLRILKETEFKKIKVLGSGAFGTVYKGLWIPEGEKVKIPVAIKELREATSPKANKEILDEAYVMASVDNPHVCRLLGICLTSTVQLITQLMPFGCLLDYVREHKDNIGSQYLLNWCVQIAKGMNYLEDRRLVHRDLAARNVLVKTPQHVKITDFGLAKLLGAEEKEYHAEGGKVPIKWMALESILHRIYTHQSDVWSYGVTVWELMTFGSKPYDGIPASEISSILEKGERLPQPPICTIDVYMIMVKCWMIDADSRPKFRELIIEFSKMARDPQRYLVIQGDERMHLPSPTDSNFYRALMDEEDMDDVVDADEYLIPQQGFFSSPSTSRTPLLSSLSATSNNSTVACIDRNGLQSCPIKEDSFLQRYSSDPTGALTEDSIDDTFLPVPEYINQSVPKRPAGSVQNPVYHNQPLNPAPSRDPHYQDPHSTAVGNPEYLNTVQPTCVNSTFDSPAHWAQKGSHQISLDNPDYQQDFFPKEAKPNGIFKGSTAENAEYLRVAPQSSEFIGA
Fibroblast growth factor 10 (Homo sapiens), sequence (O15520 whole entry, looked up): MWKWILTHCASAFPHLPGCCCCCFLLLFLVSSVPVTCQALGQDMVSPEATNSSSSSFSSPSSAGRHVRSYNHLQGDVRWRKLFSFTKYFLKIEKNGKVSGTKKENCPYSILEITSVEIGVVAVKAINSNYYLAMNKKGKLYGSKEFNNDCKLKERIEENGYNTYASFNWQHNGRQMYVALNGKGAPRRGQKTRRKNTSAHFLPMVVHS
Torsin-1A-interacting protein 2 (Homo sapiens), sequence (Q8NFQ8 whole entry, looked up): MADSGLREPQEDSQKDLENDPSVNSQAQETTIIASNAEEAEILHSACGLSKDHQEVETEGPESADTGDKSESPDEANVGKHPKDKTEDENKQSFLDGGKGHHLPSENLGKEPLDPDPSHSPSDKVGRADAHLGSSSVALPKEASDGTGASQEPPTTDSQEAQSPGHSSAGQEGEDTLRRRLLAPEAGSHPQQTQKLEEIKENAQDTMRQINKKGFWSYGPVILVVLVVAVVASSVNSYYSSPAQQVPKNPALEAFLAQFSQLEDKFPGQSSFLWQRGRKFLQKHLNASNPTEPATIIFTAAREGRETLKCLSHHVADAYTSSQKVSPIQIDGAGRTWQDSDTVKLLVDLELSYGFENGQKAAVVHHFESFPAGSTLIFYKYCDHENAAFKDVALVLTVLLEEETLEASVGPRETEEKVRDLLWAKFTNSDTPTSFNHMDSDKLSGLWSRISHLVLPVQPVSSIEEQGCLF
Dickkopf-related protein 1 (Homo sapiens), sequence (O94907 whole entry, looked up): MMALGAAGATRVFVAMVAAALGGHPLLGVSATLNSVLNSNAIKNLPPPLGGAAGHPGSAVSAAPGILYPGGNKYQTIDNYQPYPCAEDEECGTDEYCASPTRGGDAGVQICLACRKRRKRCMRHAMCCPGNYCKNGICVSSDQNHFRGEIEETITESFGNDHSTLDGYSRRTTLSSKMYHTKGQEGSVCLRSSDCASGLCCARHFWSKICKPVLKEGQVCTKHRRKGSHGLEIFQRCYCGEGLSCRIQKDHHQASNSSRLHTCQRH
Follistatin-related protein 3 (Homo sapiens), sequence (O95633 whole entry, looked up): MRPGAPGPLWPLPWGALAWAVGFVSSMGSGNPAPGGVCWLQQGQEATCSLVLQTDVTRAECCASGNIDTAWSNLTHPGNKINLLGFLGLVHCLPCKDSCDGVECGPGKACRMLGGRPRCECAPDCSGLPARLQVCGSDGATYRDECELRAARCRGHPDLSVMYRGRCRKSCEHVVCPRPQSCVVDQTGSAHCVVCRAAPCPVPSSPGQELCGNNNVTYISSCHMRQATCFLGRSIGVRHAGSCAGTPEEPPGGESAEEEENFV
Neurogenic locus notch homolog protein 3 (Homo sapiens), sequence (Q9UM47 whole entry, looked up): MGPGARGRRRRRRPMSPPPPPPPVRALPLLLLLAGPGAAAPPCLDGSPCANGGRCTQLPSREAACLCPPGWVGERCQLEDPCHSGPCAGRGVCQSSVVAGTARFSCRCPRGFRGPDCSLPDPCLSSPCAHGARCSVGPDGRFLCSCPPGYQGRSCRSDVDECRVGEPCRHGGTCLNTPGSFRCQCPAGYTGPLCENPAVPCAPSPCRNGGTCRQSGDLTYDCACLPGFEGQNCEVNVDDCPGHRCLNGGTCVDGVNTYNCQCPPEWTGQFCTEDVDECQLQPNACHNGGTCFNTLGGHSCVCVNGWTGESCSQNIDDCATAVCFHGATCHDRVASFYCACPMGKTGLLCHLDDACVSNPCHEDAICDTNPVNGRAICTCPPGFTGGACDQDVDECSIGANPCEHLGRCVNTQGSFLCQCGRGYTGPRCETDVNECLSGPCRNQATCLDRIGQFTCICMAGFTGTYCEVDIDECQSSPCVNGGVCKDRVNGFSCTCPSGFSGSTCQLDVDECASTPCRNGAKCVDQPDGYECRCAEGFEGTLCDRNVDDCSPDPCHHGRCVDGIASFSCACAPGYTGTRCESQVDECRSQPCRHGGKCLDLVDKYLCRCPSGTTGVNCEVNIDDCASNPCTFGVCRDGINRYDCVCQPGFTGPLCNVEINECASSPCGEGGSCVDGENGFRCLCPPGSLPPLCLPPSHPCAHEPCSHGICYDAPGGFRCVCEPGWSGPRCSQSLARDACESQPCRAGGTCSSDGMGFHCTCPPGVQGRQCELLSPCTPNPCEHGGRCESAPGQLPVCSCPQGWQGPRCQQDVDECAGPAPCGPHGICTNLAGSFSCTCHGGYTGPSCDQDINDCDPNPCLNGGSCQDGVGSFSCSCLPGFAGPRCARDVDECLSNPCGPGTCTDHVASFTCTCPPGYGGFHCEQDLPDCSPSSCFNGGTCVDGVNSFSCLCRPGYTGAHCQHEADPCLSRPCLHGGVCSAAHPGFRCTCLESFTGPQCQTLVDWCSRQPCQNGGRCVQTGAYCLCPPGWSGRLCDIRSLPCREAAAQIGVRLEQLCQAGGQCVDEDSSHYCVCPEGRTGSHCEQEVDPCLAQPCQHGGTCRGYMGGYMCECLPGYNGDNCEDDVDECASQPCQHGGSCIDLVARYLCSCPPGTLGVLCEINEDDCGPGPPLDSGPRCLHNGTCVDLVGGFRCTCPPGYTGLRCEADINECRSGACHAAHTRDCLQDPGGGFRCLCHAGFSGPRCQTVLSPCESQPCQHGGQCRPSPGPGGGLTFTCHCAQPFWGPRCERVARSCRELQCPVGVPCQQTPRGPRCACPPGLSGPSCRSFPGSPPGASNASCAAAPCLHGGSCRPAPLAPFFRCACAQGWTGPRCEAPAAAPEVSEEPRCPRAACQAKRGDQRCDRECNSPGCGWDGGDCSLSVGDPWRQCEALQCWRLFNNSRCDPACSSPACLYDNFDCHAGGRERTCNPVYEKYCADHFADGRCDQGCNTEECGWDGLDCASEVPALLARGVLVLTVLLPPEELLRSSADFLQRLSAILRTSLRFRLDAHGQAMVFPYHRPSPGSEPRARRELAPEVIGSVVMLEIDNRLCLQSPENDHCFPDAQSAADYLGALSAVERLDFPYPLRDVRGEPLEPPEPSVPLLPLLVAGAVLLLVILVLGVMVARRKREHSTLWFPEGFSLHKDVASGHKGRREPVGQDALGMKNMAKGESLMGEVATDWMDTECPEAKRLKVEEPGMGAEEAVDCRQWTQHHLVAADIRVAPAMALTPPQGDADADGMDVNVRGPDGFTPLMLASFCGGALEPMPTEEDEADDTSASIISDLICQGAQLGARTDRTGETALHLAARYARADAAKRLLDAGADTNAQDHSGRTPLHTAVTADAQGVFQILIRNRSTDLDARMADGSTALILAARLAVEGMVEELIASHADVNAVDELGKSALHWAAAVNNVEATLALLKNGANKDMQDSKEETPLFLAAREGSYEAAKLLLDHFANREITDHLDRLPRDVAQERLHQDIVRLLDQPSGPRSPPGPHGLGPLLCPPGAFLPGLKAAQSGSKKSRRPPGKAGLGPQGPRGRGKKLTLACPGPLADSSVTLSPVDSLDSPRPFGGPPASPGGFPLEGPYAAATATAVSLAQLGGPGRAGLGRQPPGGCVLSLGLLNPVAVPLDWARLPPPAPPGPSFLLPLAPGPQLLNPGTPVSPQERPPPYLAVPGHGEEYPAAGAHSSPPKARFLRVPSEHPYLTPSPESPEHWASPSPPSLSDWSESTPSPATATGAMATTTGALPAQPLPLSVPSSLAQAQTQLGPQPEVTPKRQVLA

Row | Structure (SMILES) | composite z-score [1] | z-score [2] | z-score [3] | z-score [4] | composite z-score [5] | z-score [6] | composite z-score [7] | composite z-score [8] | composite z-score [9] | composite z-score [10] | composite z-score [11] | composite z-score [12] | composite z-score [13] | z-score [14] | composite z-score [15] | composite z-score [16] | composite z-score [17] | composite z-score [18] | composite z-score [19] | composite z-score [20]
1 | Cc1ccc(S[C@]2(C(=O)NC3CC3)CC(=O)N(Cc3cc(C(F)(F)F)cc(C(F)(F)F)c3)[C@@H]2c2ccc(CO)cc2I)cc1 | 1.28 | -5.04 (inactive) | -3.38 (inactive) | -0.429 (inactive) | 2.2 | 0.545 (inactive) | -0.242 | 0.502 | 0.409 | 0.395 | 1.8 | 0.679 | -0.525 | 0.0986 (inactive) | 0.126 | 0.322 | -0.141 | 0.484 | -0.0211 | 1.15
2 | CC(C)CNC(=O)[C@@H]1c2ccccc2C(=O)N(CC23CC4CC(CC(C4)C2)C3)[C@H]1c1ccc(CO)cc1 | 0.797 | -0.998 (inactive) | -1.88 (inactive) | -0.243 (inactive) | 2.69 | -0.109 (inactive) | -0.121 | 0.264 | 0.953 | -0.146 | 0.248 | 0.031 | 0.446 | -1.46 (inactive) | 0.124 | 1.02 | 0.0591 | 0.777 | -0.0314 | 0.471
3 | CCCC[C@H]1OB(O)C[C@H]2C1=C(C)C[C@H]1C(=O)C=CC(=O)[C@H]12 | 1.24 | 0.111 (inactive) | -15.4 (active) | -0.0407 (inactive) | 1.01 | -0.0396 (inactive) | -0.0916 | 0.782 | 1.04 | -0.071 | 0.559 | -0.257 | -0.722 | 1.04 (inactive) | 0.845 | 0.827 | 0.475 | 0.799 | 0.664 | 0.852
4 | C=C(CCCC)C(=O)CC[C@H](OC(=O)c1cccnc1)c1ccc(CO)o1 | 1.55 | -0.697 (inactive) | -0.176 (inactive) | -0.036 (inactive) | 2.07 | -0.0138 (inactive) | 0 | 1.47 | 1.13 | 0.045 | 1.3 | -0.013 | -0.519 | 0.981 (inactive) | 1.13 | 1.17 | 0.266 | 1.3 | 1.36 | 1.19
5 | CO[C@H]1O[C@H](CO)[C@@H](OC(=O)Nc2ccccc2)[C@@H]2OC(=O)[C@H](Cc3ccccc3)C/C=C/C[C@@H](Cc3ccccc3)C(=O)O[C@@H]12 | 1.55 | -1.03 (inactive) | -0.0378 (inactive) | 1.9 (inactive) | 2.58 | 0.588 (inactive) | -0.104 | 0.107 | 0.702 | 0.0308 | 1.46 | 0.273 | 0.651 | -0.724 (inactive) | 1.04 | 0.56 | 0.0366 | 0.877 | 0.048 | 1.14
6 | CCCC=C(CCC)[C@@H](NC(=O)c1ccco1)c1ccc(C(=O)OC)cc1 | 0.997 | 1.06 (inactive) | 0.113 (inactive) | 2.22 (inactive) | 3.52 | -0.868 (inactive) | 0.198 | 0.678 | 1.06 | -0.15 | 0.851 | 0.241 | 1.01 | -0.545 (inactive) | 1.08 | 1.3 | 0.0415 | 0.938 | -0.18 | 0.46
7 | CC(C)N1CC=CC23O[C@@H]4C=CCCOC(=O)C4[C@H]2C(=O)N(CCCCCO)[C@@H]3C1=O (stereo not given in full) | 0.08 | -0.0489 (inactive) | -0.0017 (inactive) | -0.569 (inactive) | 0.988 | 0.447 (inactive) | -0.242 | 0.154 | -0.23 | -0.236 | 1.58 | -0.188 | 0.317 | -0.0254 (inactive) | -0.347 | -1.26 | -0.575 | -0.749 | -1.06 | 0.559
8 | C=CCNC(=O)[C@H]1[C@@H]2C(=O)O[C@@H](c3ccccc3)[C@@H](c3ccccc3)N2[C@@H](c2ccc(O)cc2)[C@]12C(=O)Nc1ccc(C#CC3=CCCCC3)cc12 | 1.42 | 1.51 (inactive) | 0.614 (inactive) | 1.98 (inactive) | 1.54 | -0.197 (inactive) | 0.384 | 1 | 0.758 | -0.17 | 1.14 | 0.593 | 0.662 | 0.622 (inactive) | 0.703 | 1.13 | 0.859 | 0.696 | 0.909 | 1.31
9 | CC(C)=CCN(C(=O)C#Cc1ccccc1)[C@H](CO)c1ccccc1 | 0.95 | -0.577 (inactive) | -4.9 (inactive) | 36.4 (active) | 1.2 | 0.354 (inactive) | -0.116 | 0.69 | 0.829 | -0.0302 | -0.117 | -0.267 | -0.693 | 7.56 (inactive) | 0.341 | 0.506 | 0.512 | 0.604 | 0.439 | 0.661
10 | CN1C(=O)[C@]2(CCC(=O)OC(C)(C)C)N=C(c3ccc(OCCCO)cc3)O[C@@H]2c2ccccc21 | 1.55 | 0.494 (inactive) | -0.243 (inactive) | 0.872 (inactive) | 3.06 | 0.95 (inactive) | 0.0079 | 1.9 | 1.13 | -0.04 | 1.14 | -0.0732 | 0.651 | -0.432 (inactive) | 1.38 | 1.29 | -0.0099 | 0.659 | 0.297 | 0.643
